Reference: PubChem BioAssay AID1159580 (chemical genetic matrix, 2015)
Out of some 5,500 compounds screened, about 2,000 (36%) were called active. Inconclusive results (about 18%) are left out. Cut-off read from the data, not from the text of the source: active = normalized growth mostly below about 0.91 (no sharp cut-off); inconclusive = no clear call, values can overlap the other calls; inactive = mostly above about 0.92. Some of the results follow.

Assay: chemical genetic growth profiling, strain panel (AID 1159580);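 note: tested at 20 µM; growth read once vehicle control cultures reached saturation at 30 °C; 1 = growth at the plate median or of vehicle wells; lower values mean less growth of the strain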
Conditions: S. cerevisiae deletion strains, growth OD

Measured: normalized growth

O=C(/C=C/c1ccc2c(c1)OCO2)Nc1ccc(Br)cc1
active: locus YLR113W, strain HOG1, active compounds read low 0.754
inactive: locus YAR019C, strain CDC15, active compounds read low 0.962 | locus YBL105C, strain PKC1, active compounds read low 0.962 | locus YBR135W, strain CKS1, active compounds read low 0.972 | locus YBR136W, strain MEC1, active compounds read low 0.961 | locus YBR160W, strain CDC28, active compounds read low 0.967 | locus YDL017W, strain CDC7, active compounds read low 0.964 | locus YDL028C, strain MPS1, active compounds read low 0.962 | locus YDL101C, strain DUN1, active compounds read low 0.955 | locus YDL108W, strain KIN28, active compounds read low 0.961 | locus YDL132W, strain cdc53, active compounds read low 0.96 | locus YDL214C, strain PRR2, active compounds read low 0.922 | locus YDR052C, strain DBF4, active compounds read low 0.953 | locus YDR054C, strain cdc34, active compounds read low 0.958 | locus YDR226W, strain ADK1, active compounds read low 0.968 | locus YDR477W, strain SNF1, active compounds read low 0.962 | locus YER123W, strain YCK3, active compounds read low 0.9 | locus YER133W, strain GLC7, active compounds read low 0.976 | locus YFL009W, strain cdc4, active compounds read low 0.954 | locus YFL029C, strain CAK1, active compounds read low 0.962 | locus YFR003C, strain YPI1, active compounds read low 0.957 | locus YFR019W, strain FAB1, active compounds read low 0.987 | locus YFR028C, strain CDC14, active compounds read low 0.955 | locus YGR040W, strain KSS1, active compounds read low 0.95 | locus YGR052W, strain FMP48, active compounds read low 0.909 | locus YGR092W, strain DBF2, active compounds read low 0.767 | locus YHR030C, strain SLT2, active compounds read low 0.86 | locus YHR079C, strain IRE1, active compounds read low 0.872 | locus YHR082C, strain KSP1, active compounds read low 0.965 | locus YHR205W, strain SCH9, active compounds read low 0.791 | locus YIL147C, strain SLN1, active compounds read low 0.962 | locus YJL095W, strain BCK1, active compounds read low 0.77 | locus YJL128C, strain PBS2, active compounds read low 0.918 | locus YJL157C, strain FAR1, active compounds read low 0.974 | locus YJR016C, strain ILV3, active compounds read low 0.958 | locus YJR066W, strain TOR1 (second series), active compounds read low 0.972 | locus YJR066W, strain TOR1, active compounds read low 0.912 | locus YKL048C, strain ELM1, active compounds read low 0.931 | locus YKL067W, strain YNK1, active compounds read low 0.932 | locus YKL101W, strain HSL1, active compounds read low 0.933 | locus YKL193C, strain SDS22, active compounds read low 0.954 | locus YKL203C, strain TOR2, active compounds read low 1.03 | locus YLR133W, strain CKI1, active compounds read low 0.96 | locus YLR403W, strain SFP1, active compounds read low 0.927 | locus YML070W, strain DAK1, active compounds read low 0.9 | locus YMR001C, strain CDC5, active compounds read low 0.957 | locus YMR205C, strain PFK2 (second series), active compounds read low 0.938 | locus YMR277W, strain FCP1, active compounds read low 0.959 | locus YNL006W, strain LST8, active compounds read low 0.974 | locus YNL020C, strain ARK1, active compounds read low 0.955 | locus YNL161W, strain CBK1, active compounds read low 0.971 | locus YNL183C, strain NPR1, active compounds read low 0.889 | locus YNL207W, strain RIO2, active compounds read low 0.953 | locus YNL222W, strain SSU72, active compounds read low 0.966 | locus YNL307C, strain MCK1 (second series), active compounds read low 0.854 | locus YOL078W, strain AVO1, active compounds read low 0.945 | locus YOL136C, strain PFK27, active compounds read low 0.889 | locus YOR061W, strain CKA2, active compounds read low 0.973 | locus YOR119C, strain RIO1, active compounds read low 1.02 | locus YOR231W, strain MKK1, active compounds read low 0.847 | locus YOR329C, strain SCD5, active compounds read low 0.963 | locus YPL031C, strain PHO85, active compounds read low 0.962 | locus YPL153C, strain RAD53, active compounds read low 0.97 | locus YPL204W, strain HRR25, active compounds read low 0.95 | locus YPL209C, strain IPL1, active compounds read low 0.963 | locus YPL256C, strain CLN2, active compounds read low 0.954 | locus YPR025C, strain CCL1, active compounds read low 0.958 | locus YPR106W, strain ISR1, active compounds read low 0.946 | locus YPR111W, strain DBF20, active compounds read low 0.925 | strain NNK1, active compounds read low 0.939 | strain TSCII, active compounds read low 0.968
